Experimental data as given in PubChem BioAssay (NCI).
About 79,000 compounds went through this panel and 15% of them were active in at least one assay; those are over-represented in the sample as a whole. The source made the active and inactive calls. Rule as the data show it: active = growth inhibition above about 70%; inactive = the rest.

Experiments:
[1] = NCI Yeast Anticancer Drug Screen. Data for the rad52 strain (AID 147);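 also: 0% = growth of vehicle-treated control cultures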; details: S. cerevisiae rad52 mutant growth inhibition, hits give high values
In short: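 Genetically altered yeast (DNA damage repair defect) treated with compound; inhibition calculated relative to vehicle.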

[2] = NCI Yeast Anticancer Drug Screen. Data for the wt1 strain (AID 149);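 also: 0% = growth of vehicle-treated wt1 cultures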; details: S. cerevisiae wt1 strain (SPY 50644) growth inhibition, hits give high values
In short: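 Readout: yeast growth inhibition, normalised to vehicle controls, in the wt1 strain exposed to test compounds.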

[3] = NCI Yeast Anticancer Drug Screen. Data for the rad50EPP+ strain (AID 151);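 also: 0% = growth of vehicle-treated control cultures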; details: S. cerevisiae rad50 mutant strain, hits give high values
In short: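 Strain rad50EPP+; compound exposure; % growth inhibition vs vehicle.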

[4] = NCI Yeast Anticancer Drug Screen. Data for the mgt1 strain (AID 153); details: S. cerevisiae mgt1 mutant growth inhibition, hits give high values
In short: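 Read-out: yeast growth inhibition vs vehicle control. Strain mgt1, drawn from a panel altered in DNA damage repair or cell cycle control.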

[5] = NCI Yeast Anticancer Drug Screen. Data for the rad50 strain (AID 155);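 also: 0% = growth of vehicle-only cultures of the same strain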; details: S. cerevisiae rad50 strain growth inhibition, hits give high values
In short: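 Compounds were tested on a yeast strain with an engineered DNA damage repair alteration; the reported value is growth inhibition normalised to vehicle treatment.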

[6] = NCI Yeast Anticancer Drug Screen. Data for the mec2-1 strain (AID 157); details: S. cerevisiae mec2-1 strain, hits give high values
In short: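 Cells of the genetically defined mec2-1 yeast strain are incubated with test compound. Inhibition of growth is calculated against vehicle-treated controls.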

[7] = NCI Yeast Anticancer Drug Screen. Data for the rad14 strain (AID 159);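 also: 0% = growth of vehicle-treated control cultures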; details: S. cerevisiae rad14 strain growth inhibition, hits give high values
In short: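 Compound-treated yeast with a defined DNA-repair lesion; growth inhibition normalised to vehicle-treated cultures.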

[8] = NCI Yeast Anticancer Drug Screen. Data for the sgs1 mgt1 strain (AID 161);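 also: 0% = growth of cultures given vehicle only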; details: S. cerevisiae sgs1 mgt1 strain, hits give high values
In short: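 Mutant yeast exposed to compound; growth scored against vehicle-only wells.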

[9] = NCI Yeast Anticancer Drug Screen. Data for the CLN2oe strain (AID 163);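 also: 0% = growth of vehicle-only control cultures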; details: S. cerevisiae CLN2oe strain, hits give high values
In short: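 Strain altered in cell-cycle control, incubated with compound; growth compared to solvent-treated controls.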

[10] = NCI Yeast Anticancer Drug Screen. Data for the cln2 rad14 strain (AID 165);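 also: 0% = growth equal to vehicle treated cultures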; details: S. cerevisiae cln2 rad14 strain, hits give high values
In short: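 The screen exposed genetically defined yeast (cln2 rad14) to test compounds and scored growth inhibition relative to vehicle-treated controls.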

[11] = NCI Yeast Anticancer Drug Screen. Data for the bub3 strain (AID 167); details: S. cerevisiae bub3 mutant strain, hits give high values
In short: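 Growth of a checkpoint-deficient yeast mutant is measured after compound exposure. Values represent inhibition relative to vehicle.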

[12] = NCI Yeast Anticancer Drug Screen. Data for the wt2 strain (AID 169);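 also: 0% = growth of vehicle-treated yeast cultures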; details: S. cerevisiae wt2 strain growth inhibition, hits give high values
In short: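 Steps: yeast strain treated with compound; growth recorded; inhibition calculated relative to cultures given vehicle alone.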

[13] = NCI Yeast Anticancer Drug Screen. Data for the mlh1 strain (AID 171);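 also: 0% = growth of vehicle-treated control cultures of the same strain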; details: S. cerevisiae mlh1 strain growth inhibition, hits give high values
In short: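 Yeast screen: mutant strain plus compound, growth scored against vehicle control wells.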

[14] = NCI Yeast Anticancer Drug Screen. Data for the sgs1 strain (AID 173);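 also: 0% = growth of vehicle-only control cultures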; details: S. cerevisiae sgs1 mutant, hits give high values
In short: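 Inhibition of yeast growth served as the measure. The mutant strain was treated with each compound, and growth was normalised to cultures receiving vehicle alone.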

[15] = NCI Yeast Anticancer Drug Screen. Data for the mlh1 rad18 strain (AID 175); details: S. cerevisiae mlh1 rad18 strain growth inhibition, hits give high values
In short: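 Compound-treated yeast growth, normalised to vehicle controls. Strain bears defined DNA repair mutations.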

[16] = NCI Yeast Anticancer Drug Screen. Data for the rad18 strain (AID 177); details: S. cerevisiae rad18 mutant growth inhibition, hits give high values
In short: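 Inhibition values reflect reduced yeast growth compared with vehicle-treated controls, using a strain engineered with a DNA damage repair defect.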

[17] = at 5.0 µM (retest, dose inferred, filed as 0.5)
[18] = at 50.0 µM (retest, dose inferred, filed as 5.0)

Measured: growth inhibition

Cn1c(N)nc(-c2ccc(Cl)cc2)c1SSc1c(-c2ccc(Cl)cc2)nc(N)n1C
inactive: [1]; at 1.2 µM -5% | [1]; at 3.7 µM -2% | [1]; at 11.0 µM 33% | [2]; at 1.2 µM 2% | [2]; at 3.7 µM 4% | [2]; at 11.0 µM 16% | [2]; at 33.0 µM 44% | [3]; at 1.2 µM -6% | [3]; at 3.7 µM 9% | [3]; at 11.0 µM 53% | [4]; at 1.2 µM -2% | [4]; at 3.7 µM 0% | [4]; at 11.0 µM 13% | [5]; at 1.2 µM -9% | [5]; at 3.7 µM -17% | [5]; [17] -13% | [5]; at 11.0 µM 6% | [5]; [18] 15% | [6]; at 1.2 µM -1% | [6]; at 3.7 µM 3% | [6]; [17] -15% | [6]; at 11.0 µM 30% | [6]; [18] 13% | [7]; at 1.2 µM -1% | [7]; at 3.7 µM -1% | [7]; at 11.0 µM 10% | [7]; at 33.0 µM 53% | [8]; [17] -12% | [8]; [18] 6% | [9]; at 1.2 µM -8% | [9]; at 3.7 µM -2% | [9]; at 11.0 µM 5% | [9]; at 33.0 µM 63% | [10]; [17] 37% | [10]; [18] -3% | [11]; at 1.2 µM -4% | [11]; at 3.7 µM -2% | [11]; [17] -4% | [11]; at 11.0 µM 21% | [12]; at 1.2 µM -1% | [12]; at 3.7 µM 1% | [12]; at 11.0 µM 20% | [13]; at 1.2 µM 0% | [13]; at 3.7 µM 3% | [13]; at 11.0 µM 23% | [14]; at 1.2 µM 0% | [14]; at 3.7 µM 6% | [14]; at 11.0 µM 28% | [15]; [17] -5% | [15]; [18] 24% | [16]; at 1.2 µM -3% | [16]; at 3.7 µM -1% | [16]; at 11.0 µM 34%
active: [1]; at 33.0 µM 88% | [1]; at 100.0 µM 98% | [2]; at 100.0 µM 94% | [3]; at 33.0 µM 84% | [3]; at 100.0 µM 97% | [4]; at 33.0 µM 71% | [4]; at 100.0 µM 98% | [5]; at 33.0 µM 73% | [5]; at 50.0 µM 95.5% | [5]; at 100.0 µM 97% | [6]; at 33.0 µM 75% | [6]; at 50.0 µM 93.1% | [6]; at 100.0 µM 97% | [7]; at 100.0 µM 97% | [8]; at 50.0 µM 94.8% | [9]; at 100.0 µM 97% | [10]; at 50.0 µM 92% | [11]; at 33.0 µM 82% | [11]; [18] 93% | [11]; at 50.0 µM 94.9% | [11]; at 100.0 µM 97% | [12]; at 33.0 µM 71% | [12]; at 100.0 µM 99% | [13]; at 33.0 µM 82% | [13]; at 100.0 µM 98% | [14]; at 33.0 µM 85% | [14]; at 100.0 µM 98% | [15]; at 50.0 µM 97.8% | [16]; at 33.0 µM 88% | [16]; at 100.0 µM 94%

O=Nc1c(NO)ccc2nn(-c3ccccc3)nc12
inactive: [1]; at 1.2 µM 29% | [1]; at 3.7 µM 68% | [2]; at 1.2 µM 12% | [2]; at 3.7 µM 27% | [3]; at 1.2 µM 22% | [3]; at 3.7 µM 33% | [3]; at 11.0 µM 51% | [3]; at 33.0 µM 65% | [3]; at 100.0 µM 66% | [4]; at 1.2 µM -1% | [4]; at 3.7 µM 24% | [5]; at 1.2 µM 12% | [5]; at 3.7 µM 42% | [5]; [17] 18% | [5]; at 50.0 µM 38% | [6]; at 1.2 µM 9% | [6]; at 3.7 µM 36% | [6]; [17] 1% | [7]; at 1.2 µM 7% | [7]; at 3.7 µM 31% | [8]; [17] 14% | [9]; at 1.2 µM 5% | [9]; at 3.7 µM 35% | [10]; [17] 37% | [11]; at 1.2 µM 3% | [11]; at 3.7 µM 45% | [11]; [17] 1% | [12]; at 1.2 µM 25% | [12]; at 3.7 µM 41% | [13]; at 1.2 µM 6% | [13]; at 3.7 µM 30% | [14]; at 1.2 µM 61%
active: [1]; at 11.0 µM 98% | [1]; at 33.0 µM 98% | [1]; at 100.0 µM 98% | [2]; at 11.0 µM 96% | [2]; at 33.0 µM 98% | [2]; at 100.0 µM 96% | [4]; at 11.0 µM 98% | [4]; at 33.0 µM 98% | [4]; at 100.0 µM 99% | [5]; at 11.0 µM 96% | [5]; at 33.0 µM 97% | [5]; [18] 99% | [5]; at 100.0 µM 98% | [6]; at 11.0 µM 95% | [6]; at 33.0 µM 98% | [6]; [18] 99% | [6]; at 50.0 µM 88.5% | [6]; at 100.0 µM 97% | [7]; at 11.0 µM 97% | [7]; at 33.0 µM 98% | [7]; at 100.0 µM 98% | [8]; [18] 99% | [8]; at 50.0 µM 87.2% | [9]; at 11.0 µM 97% | [9]; at 33.0 µM 98% | [9]; at 100.0 µM 98% | [10]; [18] 99% | [10]; at 50.0 µM 89.1% | [11]; at 11.0 µM 95% | [11]; at 33.0 µM 98% | [11]; [18] 99% | [11]; at 50.0 µM 90.4% | [11]; at 100.0 µM 97% | [12]; at 11.0 µM 96% | [12]; at 33.0 µM 99% | [12]; at 100.0 µM 98% | [13]; at 11.0 µM 97% | [13]; at 33.0 µM 98% | [13]; at 100.0 µM 98% | [14]; at 3.7 µM 79% | [14]; at 11.0 µM 98% | [14]; at 33.0 µM 99% | [14]; at 100.0 µM 98% | [15]; [17] 77% | [15]; [18] 98% | [15]; at 50.0 µM 91.5% | [16]; at 1.2 µM 79% | [16]; at 3.7 µM 90% | [16]; at 11.0 µM 97% | [16]; at 33.0 µM 97% | [16]; at 100.0 µM 97%
